This note sets out measurements from PubChem BioAssay (Tox21).

The nature of test [1]: Nuclear factor erythroid 2-related factor 2/antioxidant responsive element (Nrf2/ARE) small molecule agonists: qHTS cell viability counter screen in human keratinocytes (AID 1919968; active = well fitted curve in the direction sought with a large enough effect in the repeat runs; an effect the other way counts as inactive or inconclusive; note: nearly all actives have a fitted effect of over 55% in size). Summed up: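 After a 5 h attachment period, ARE-reporter keratinocytes were dosed with compounds in DMSO and then cultured 23 h at 37 C. Cell viability came from CellTiter-Fluor signal read after a further 1 h.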
Background: Quantitative high-throughput screening tests each substance at several concentrations.

A short description of test [2]: Nuclear factor erythroid 2-related factor 2/antioxidant responsive element (Nrf2/ARE) small molecule agonists: luciferase reporter gene qHTS assay in human keratinocytes (AID 1919969). Note: nearly all actives have a fitted effect of over 35% in size. In general terms: A reporter such as luciferase makes a cellular process visible.
Test [3] addresses Gonadotropin-releasing hormone receptor (Homo sapiens) (UniProt P30968). Briefly: Human gonadotropin-releasing hormone receptor (GnRHR) small molecule agonists, calcium flux assay in GnRHR-HEK293 cells (AID 1920063). Note: nearly all actives have a fitted effect of over 35% in size. Summed up: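 We seeded human GnRHR-expressing HEK293 cells for 18 hours, loaded them with calcium dye for an hour at 37 C, added test compounds, and recorded fluorescence intensity kinetically for three minutes.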

The target in test [4] is KiSS-1 receptor (Homo sapiens) (UniProt Q969F8). Briefly: Human kisspeptin (KISS1R) small molecule agonists, calcium flux assay in KISS1R-HEK293 cells (AID 1920064; active = well fitted curve in the direction sought with a large enough effect in the repeat runs; an effect the other way counts as inactive or inconclusive). In outline: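 Kinetic calcium assay, 1 s sampling over 3 min at Ex/Em 480/540, in HEK293 cells engineered with human KISS1R; compounds delivered in DMSO after 1 h dye loading.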
The nature of test [5]: G protein-coupled receptor (GPCR) small molecule agonists, calcium flux assay: HEK293 wild type cell line counter screen (AID 1920065). In outline:
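Calcium-sensitive dye, loaded 1 h at 37 C into cells cultured 18 h, reports compound-evoked calcium release as fluorescence (Ex/Em 480/540), measured over 3 min. Agonist mode; 15-point titrations, triplicate.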

Test [6] in a line: p53 small molecule agonists, cell-based qHTS assay with human liver microsomes (AID 1963577). Summed up: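 Fluorescence of the beta-lactamase reporter in p53RE-bla cells, detected with LiveBLAzer substrate (2 h, room temperature, dark), served as the read-out after 16 h compound exposure at 37 C with human liver microsomes and NADPH, each 0.5 mg/mL final.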
Test [7] can be described thus: p53 small molecule agonists, cell-based qHTS assay with rat liver microsomes (AID 1963578). Summed up:
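Cells carrying a p53 response element–beta-lactamase reporter were plated and rested 5 h, then dosed with compound in DMSO plus rat liver microsomes and NADPH, each at 0.5 mg/mL final. After 16 h at 37 C, LiveBLAzer substrate was added for 2 h.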

A short description of test [8]: p53 small molecule agonists, cell-based qHTS assay with human liver microsomes: qHTS cell viability counter screen (AID 1963579). Note: nearly all actives have a fitted effect of over 45% in size. In outline:
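Cytotoxicity counter screen: p53RE-bla, 4,000 cells/well; 5 h settle, 37 C/5% CO2; cpd + HLM 0.5 mg/mL + NADPH 0.5 mg/mL (final); 16 h, 37 C; CellTiter-Glo, 30 min RT, luminescence.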

The nature of test [9]: p53 small molecule agonists, cell-based qHTS assay with rat liver microsomes: qHTS cell viability counter screen (AID 1963580). Note: nearly all actives have a fitted effect of over 45% in size. Summed up: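 HCT-116 p53RE-bla, 4,000 cells/well, 5 h pre-incubation; cpd + rat liver microsomes 0.5 mg/mL + NADPH 0.5 mg/mL (final); 16 h, 37 C; CellTiter-Glo, 30 min RT; luminescence.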
Test [10] in a line: p53 small molecule agonists, cell-based qHTS assay: qHTS cell viability counter screen (AID 1963581). Note: nearly all actives have a fitted effect of over 45% in size. In outline:
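Following 5 h attachment, HCT-116 p53RE-bla cells took up compound for 16 h at 37 C; the reporter was read with B/G FRET substrate (2 h RT), and viability then via CellTiter-Glo ATP luminescence.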

The nature of test [11]: p53 small molecule agonists, cell-based qHTS assay (AID 1963582; active = well fitted activation curve with a large enough effect in the signal ratio in the repeat runs, not every such curve was filed as active; the % refers to the signal ratio). Summed up:
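In this cell-based concentration-response screen, a p53 response element drives beta-lactamase; cells received DMSO-borne compounds after 5 h culture and were incubated a further 16 h before FRET substrate development.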

The target of test [12] is 5-hydroxytryptamine receptor 2A (Homo sapiens) (UniProt P28223). Briefly: 5-hydroxytryptamine receptor 2A (HTR2A) small molecule antagonists, cell-based qHTS assay (AID 1963586). Note: nearly all actives have a fitted effect of over 45% in size. Note: potency is the fitted concentration of half-maximal effect. In outline: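 Antagonist-mode intracellular calcium assay: DOI (4 nM) added after 5 min compound pre-incubation at room temperature to dye-loaded HTR2A-CHO cells. Fluorescence followed for 3 min, sampled every second.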

For test [13] the target is unchanged. Briefly: 5-hydroxytryptamine receptor 2A (HTR2A) small molecule agonists, cell-based qHTS assay (AID 1963587). Note: nearly all actives have a fitted effect of over 30% in size. Summed up: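 Kinetic calcium-flux fluorescence (2 min, 1 sec intervals) after compound addition in agonist mode. HTR2A-CHO cells were cultured 18 h, then dye-loaded 1 h at 37 C.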
In test [14] the target is Muscarinic acetylcholine receptor M1 (Homo sapiens) (UniProt P11229). Briefly: Cholinergic receptor muscarinic 1 (CHRM1) small molecule agonists, cell-based qHTS assay (AID 1963589). Note: nearly all actives have a fitted effect of over 35% in size. Summed up: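 Measures agonist-induced intracellular calcium rise. Stable human CHRM1 CHO line, 1 h dye load at 37 C, compounds from DMSO, kinetic fluorescence read.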
Test [15] concerns the target D(2) dopamine receptor (Homo sapiens) (UniProt P14416). Briefly: Dopamine D2 receptor (DRD2) small molecule agonists, cell-based qHTS assay (AID 1963594). Note: nearly all actives have a fitted effect of over 35% in size. Summed up: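 cAMP accumulation in DRD2-HEK293 cells measured by HTRF after 1 h detection; compounds added 10 min before NKH477 (200nM […]) forskolin-analogue stimulation, 30 min at room temperature, with Ro20-1724 present at 0.1 mM final.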

Test [16] has the same target. Briefly: Dopamine D2 receptor (DRD2) small molecule antagonists, cell-based qHTS assay (AID 1963595; active = well fitted inhibition curve with a large enough effect in the signal ratio in the repeat runs, with a control signal flat; the % refers to the signal ratio). In outline:
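Human DRD2 antagonist qHTS measuring cAMP by HTRF. The cells are exposed to compound for 10 min, then to NKH477 (200 nM) and quinpirole (12 nM) for 30 min at RT, with Ro20-1724 (0.1 mM) present throughout.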

A short description of test [17]: cAMP Responsive Elements (CRE) small molecule agonists, cell-based qHTS assay (AID 1963590). Summed up:
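A CRE-responsive beta-lactamase reporter in HEK 293T cells was used. Treatment ran 3 h at 37 C; detection used LiveBLAzer B/G FRET substrate for 2 h at room temperature.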

Test [18] is described as follows: cAMP Responsive Elements (CRE) small molecule antagonists, cell-based qHTS assay (AID 1963591; active = well fitted inhibition curve with a large enough effect in the signal ratio in the repeat runs, not every such curve was filed as active; the % refers to the signal ratio). In outline: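 HEK293T cells carrying a CRE-driven beta-lactamase reporter receive compound and NKH477 (0.25 uM final) for 3 h. Fluorescence from LiveBLAzer B/G FRET substrate is read after 2 h at room temperature.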
The target of test [19] is Beta-2 adrenergic receptor (Homo sapiens) (UniProt P07550). Briefly: Adrenergic beta2 receptor (ADRB2) small molecule antagonists, cell-based qHTS assay (AID 1963592). Note: series mostly up to about 92 µM; nearly all actives have a fitted effect of over 50% in size. Summed up:
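Cells (CHO, stable ADRB2 overexpression) incubated 18-20hr at 37C; compounds added from DMSO; agonist mix (1nM isoproterenol, 100uM IBMX, 25uM Ro-20-1724) added; 0.5hr RT; d2-cAMP and anti-cAMP-cryptate added; 1hr RT; 665/615 nm read.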

The target of test [20] is Muscarinic acetylcholine receptor M1 (Homo sapiens) (UniProt P11229). Briefly: Cholinergic receptor muscarinic 1 (CHRM1) small molecule antagonists, cell-based qHTS assay (AID 1963588). Note: nearly all actives have a fitted effect of over 40% in size. Summed up: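 CHRM1-CHO calcium-flux assay, antagonist mode. Cells were seeded 18 h, dye-loaded 1 h at 37 C and given compound for 5 min at RT, then acetylcholine was added at 50nM. FDSS fluorescence was read 3 min; 15 concentrations, three runs.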

Unmarked numbers belong to inactive results. Records with an inconclusive call do not appear. Active and inactive are the calls of the source. Unless noted, calls come from the whole dose curve.
% is set by controls: 0 for no effect and ±100 for the full control effect.

Gonadotropin-releasing hormone receptor (Homo sapiens), sequence (P30968 whole entry, looked up): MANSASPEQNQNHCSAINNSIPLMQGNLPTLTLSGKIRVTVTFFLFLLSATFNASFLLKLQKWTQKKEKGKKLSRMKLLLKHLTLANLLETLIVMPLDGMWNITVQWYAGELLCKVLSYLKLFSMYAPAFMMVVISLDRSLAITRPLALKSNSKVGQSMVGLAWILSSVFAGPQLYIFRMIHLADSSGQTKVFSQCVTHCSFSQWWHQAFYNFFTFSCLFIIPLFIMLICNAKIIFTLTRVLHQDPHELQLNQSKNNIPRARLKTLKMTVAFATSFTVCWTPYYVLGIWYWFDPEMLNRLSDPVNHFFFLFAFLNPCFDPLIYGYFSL
Muscarinic acetylcholine receptor M1 (Homo sapiens), sequence (P11229 whole entry, looked up): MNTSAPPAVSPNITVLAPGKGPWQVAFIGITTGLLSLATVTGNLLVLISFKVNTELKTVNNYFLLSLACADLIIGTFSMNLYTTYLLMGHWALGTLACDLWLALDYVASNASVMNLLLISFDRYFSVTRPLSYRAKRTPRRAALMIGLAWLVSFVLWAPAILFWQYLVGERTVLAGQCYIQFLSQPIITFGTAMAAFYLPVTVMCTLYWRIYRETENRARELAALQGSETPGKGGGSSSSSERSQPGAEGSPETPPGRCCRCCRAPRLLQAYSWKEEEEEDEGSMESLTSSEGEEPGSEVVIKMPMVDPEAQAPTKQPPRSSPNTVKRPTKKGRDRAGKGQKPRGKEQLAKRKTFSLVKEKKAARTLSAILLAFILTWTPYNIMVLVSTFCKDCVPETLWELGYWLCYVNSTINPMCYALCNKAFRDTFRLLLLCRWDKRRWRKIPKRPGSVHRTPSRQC
D(2) dopamine receptor (Homo sapiens), sequence (P14416 whole entry, looked up): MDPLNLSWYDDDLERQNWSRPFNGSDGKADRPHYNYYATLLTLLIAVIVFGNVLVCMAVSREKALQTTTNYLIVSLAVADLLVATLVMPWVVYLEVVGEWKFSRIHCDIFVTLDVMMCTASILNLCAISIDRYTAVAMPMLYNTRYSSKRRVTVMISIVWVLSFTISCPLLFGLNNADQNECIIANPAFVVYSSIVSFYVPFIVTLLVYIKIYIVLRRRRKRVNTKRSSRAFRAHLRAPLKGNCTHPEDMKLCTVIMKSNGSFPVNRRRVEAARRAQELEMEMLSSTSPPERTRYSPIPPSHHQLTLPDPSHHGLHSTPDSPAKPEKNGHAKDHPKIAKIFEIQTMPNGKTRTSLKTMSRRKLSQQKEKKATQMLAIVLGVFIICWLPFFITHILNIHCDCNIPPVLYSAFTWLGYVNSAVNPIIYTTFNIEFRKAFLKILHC
5-hydroxytryptamine receptor 2A (Homo sapiens), sequence (P28223 whole entry, looked up): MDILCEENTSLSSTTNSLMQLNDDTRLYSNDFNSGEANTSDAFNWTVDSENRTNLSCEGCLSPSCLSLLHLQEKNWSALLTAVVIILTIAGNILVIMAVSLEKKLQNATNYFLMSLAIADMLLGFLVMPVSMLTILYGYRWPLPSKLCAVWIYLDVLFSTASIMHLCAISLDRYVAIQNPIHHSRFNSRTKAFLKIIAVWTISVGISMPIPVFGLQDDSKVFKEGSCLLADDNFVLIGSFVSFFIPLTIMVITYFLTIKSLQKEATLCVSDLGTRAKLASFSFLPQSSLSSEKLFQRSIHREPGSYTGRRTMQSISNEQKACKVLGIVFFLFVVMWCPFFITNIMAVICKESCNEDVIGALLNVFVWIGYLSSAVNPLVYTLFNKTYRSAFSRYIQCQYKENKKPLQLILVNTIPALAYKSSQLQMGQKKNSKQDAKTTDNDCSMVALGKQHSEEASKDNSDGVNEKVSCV
KiSS-1 receptor (Homo sapiens), sequence (Q969F8 whole entry, looked up): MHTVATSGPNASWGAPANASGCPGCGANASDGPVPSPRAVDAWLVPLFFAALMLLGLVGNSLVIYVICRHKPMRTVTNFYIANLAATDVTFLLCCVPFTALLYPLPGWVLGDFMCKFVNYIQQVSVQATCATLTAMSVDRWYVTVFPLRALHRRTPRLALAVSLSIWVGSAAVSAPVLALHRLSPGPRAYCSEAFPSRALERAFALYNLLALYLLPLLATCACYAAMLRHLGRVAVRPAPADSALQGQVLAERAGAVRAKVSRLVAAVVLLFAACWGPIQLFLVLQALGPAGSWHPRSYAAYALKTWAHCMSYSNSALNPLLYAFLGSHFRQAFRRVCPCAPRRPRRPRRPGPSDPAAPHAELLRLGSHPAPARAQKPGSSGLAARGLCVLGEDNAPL
Beta-2 adrenergic receptor (Homo sapiens), sequence (P07550 whole entry, looked up): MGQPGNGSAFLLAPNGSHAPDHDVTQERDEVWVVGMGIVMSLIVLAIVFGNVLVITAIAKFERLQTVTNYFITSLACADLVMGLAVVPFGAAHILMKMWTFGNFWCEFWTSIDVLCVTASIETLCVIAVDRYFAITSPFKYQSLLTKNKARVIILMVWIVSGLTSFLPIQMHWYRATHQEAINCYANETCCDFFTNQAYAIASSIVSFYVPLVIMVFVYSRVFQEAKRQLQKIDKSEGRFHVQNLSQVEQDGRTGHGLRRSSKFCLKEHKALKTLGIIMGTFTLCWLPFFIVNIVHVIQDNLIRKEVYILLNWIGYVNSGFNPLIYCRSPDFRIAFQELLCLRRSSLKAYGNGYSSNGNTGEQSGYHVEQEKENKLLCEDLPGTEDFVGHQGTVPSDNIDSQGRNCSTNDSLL

For `CCCCOCCOC(=O)COc1cc(Cl)c(Cl)cc1Cl`, the Potency entry in test [1], in test [2], in test [3], in [6], in [7] and in [8] was “inactive” throughout. The Potency entry in test [9], in test [10], in test [11], in test [13], in [14] and in [15] was “inactive” each time. In addition, the Potency entry in test [16] was “inactive”. For the same compound, the outcome in [4] and in test [5] was inactive. In addition, the Potency in test [12] was 9.42 µM (active).
Turning to `O=S(O)O`, the activity change, negative = cytotoxicity in [1] is -0.591% [at 19 µM]; in test [8] it was -0.784% [at 13.5 µM]; in test [9] it was 11.9% [at 13.5 µM]; in [10], 16.3% [at 13.5 µM]. For the same compound, in test [2], the activity, positive = activation is -3.64% [at 19 µM]. The activity change in test [3] is -0.296% [at 11.8 µM, stronger effect = higher value]. The activation in test [4] is -3.75% [at 15.8 µM]; in test [5], -0.558% [at 11.8 µM]; in [6] it was 4.55% [at 13.5 µM]; in test [7] it was -0.532% [at 13.6 µM]; in [11], 0.538% [at 13.5 µM]; in test [13], 4.7% [at 15.9 µM]. The figures for the activation in test [14], in [17] and in test [15] were 0.709% [at 15.8 µM], 1.33% [at 19 µM] and 2.66% [at 19 µM], respectively. In test [12], the activity, negative = inhibition was -15% [at 12.7 µM]. Also, the values for the activity change, negative = inhibition in test [18] and in [16] were 0.0539% [at 18.9 µM] and -0.433% [at 18.9 µM], respectively.
Regarding `CN1CCN(CC(=O)N2c3ccccc3C(=O)Nc3cccnc32)CC1`, the activity change, negative = cytotoxicity in [1] was 0.0434% [at 8.39 µM]; in test [8] it was 5.54% [at 5.99 µM]; in test [9] it was 1.67% [at 5.99 µM]; in [10] it was 22.9% [at 5.99 µM]. Also, the activity, positive = activation in test [2] is -1.98% [at 8.39 µM]. The activity change in test [3] was -0.376% [at 5.22 µM, stronger effect = higher value]. Besides, the activation in [4] is 7.1% [at 6.97 µM]; in test [5] it was -0.198% [at 5.23 µM]; in [6], 8.34% [at 5.99 µM]; in [7], 0.0177% [at 5.99 µM]; in test [11], -1.98% [at 5.99 µM]; in [13] it was 0.502% [at 7.02 µM]. In addition, the activation in [17] was -0.47% [at 8.39 µM]. For the same compound, in test [12], the activity, negative = inhibition was 57.8% [at 5.62 µM]. Further, the activity change, negative = inhibition in [18] was -9.03% [at 8.39 µM]; in [19] it was -1.73% [at 8.39 µM]; in test [16], 3.87% [at 8.38 µM].
`Nc1nc(-c2ccc([N+](=O)[O-])cc2)cs1`: the Potency result in [1], in test [2], in test [3], in [6], in test [7] and in test [8] was “inactive” in each case. Besides, the Potency result in test [9], in test [10], in test [11], in test [13], in test [20] and in test [14] was “inactive” each time. Also, the Potency result in [17], in test [18], in test [19], in [15] and in test [16] was “inactive” in each case. Further, the outcome in test [4] and in test [5] was inactive.
As to `C=CC(=O)OCCCl`, the Potency result in test [1], in test [2], in [3], in test [6], in [7] and in test [8] was “inactive” each time. Moreover, the Potency result in test [9], in test [10], in test [11], in test [12], in test [14] and in test [17] was “inactive” in each case. Further, the Potency entry in test [18], in test [15] and in test [16] was “inactive” in each case. Further, the outcome in [4] and in test [5] was inactive.
